Data published in PubChem BioAssay (NCATS).
Records with an inconclusive call do not appear. Activity calls are given as the source filed them. Calls come from the whole dose curve; as a rule, active = well fitted curve in the direction sought with a large enough effect; inconclusive = small, poorly fitted or top-dose-only effect, or another doubt; inactive = no such curve, though single readings can be large; an effect the other way counts as inactive or inconclusive.

Key:
[1] = S16 Schwann cell viability assay (CellTiter-Glo assay) (AID 624031);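 note: cellular ATP luminescence as a viability measure; nearly all actives have a fitted effect of over 70% in size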
Procedure, shortened: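 Native S16 rat Schwann cells in DMEM/10% FBS without phenol red were incubated overnight, then exposed to compounds for 24 h at 37 °C/5% CO2. Viability was read as ATP luminescence (CellTiter-Glo), normalized to no-cell wells and DMSO (0%).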

[2] = tested on: AA1029; experiment: qHTS profiling for inhibitors of Plasmodium falciparum proliferation (AID 504749); note: nearly all actives have a fitted effect of over 60% in size; settings: P. falciparum in erythrocytes, SYBR Green DNA, 72 h; series mostly up to 12.8 µM
Procedure, shortened: (§1)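 SYBR Green fluorescence of parasite DNA, read after lysis and overnight dark incubation, measured growth over 72 h in erythrocyte culture at 0.3% parasitemia and 2.5% hematocrit. Data normalised to DMSO and 0.29 uM artemisinin, with plate-drift correction.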

[3] = tested on: ATS95; experiment: as above; settings: P. falciparum in erythrocytes, SYBR Green DNA, 72 h; series mostly up to 12.8 µM
Procedure, shortened: as §1

[4] = tested on: CP211; experiment: as above; settings: P. falciparum in erythrocytes, SYBR Green DNA, 72 h; series mostly up to 12.8 µM
Procedure, shortened: as §1

[5] = tested on: CP215; experiment: as above; settings: P. falciparum in erythrocytes, SYBR Green DNA, 72 h; series mostly up to 28.7 µM
Procedure, shortened: as §1

[6] = tested on: CP217; experiment: as above; settings: P. falciparum in erythrocytes, SYBR Green DNA, 72 h; series mostly up to 12.8 µM
Procedure, shortened: as §1

[7] = tested on: CP252; experiment: as above; settings: P. falciparum in erythrocytes, SYBR Green DNA, 72 h; series mostly up to 12.8 µM
Procedure, shortened: as §1

[8] = tested on: CP260; experiment: as above; settings: P. falciparum in erythrocytes, SYBR Green DNA, 72 h; series mostly up to 12.8 µM
Procedure, shortened: as §1

[9] = tested on: CP268; experiment: as above; settings: P. falciparum in erythrocytes, SYBR Green DNA, 72 h; series mostly up to 12.8 µM
Procedure, shortened: as §1

[10] = tested on: CP269; experiment: as above; settings: P. falciparum in erythrocytes, SYBR Green DNA, 72 h; series mostly up to 12.8 µM
Procedure, shortened: as §1

[11] = tested on: CP315; experiment: as above; settings: P. falciparum in erythrocytes, SYBR Green DNA, 72 h; series mostly up to 12.8 µM
Procedure, shortened: as §1

[12] = tested on: CP325; experiment: as above; settings: P. falciparum in erythrocytes, SYBR Green DNA, 72 h; series mostly up to 12.8 µM
Procedure, shortened: as §1

[13] = tested on: DIV14; experiment: as above; settings: P. falciparum in erythrocytes, SYBR Green DNA, 72 h; series mostly up to 12.8 µM
Procedure, shortened: as §1

[14] = tested on: GB4; experiment: as above; settings: P. falciparum in erythrocytes, SYBR Green DNA, 72 h; series mostly up to 12.8 µM
Procedure, shortened: as §1

[15] = tested on: ICS; experiment: as above; settings: P. falciparum in erythrocytes, SYBR Green DNA, 72 h; series mostly up to 12.8 µM
Procedure, shortened: as §1

[16] = tested on: N140; experiment: as above; settings: P. falciparum in erythrocytes, SYBR Green DNA, 72 h; series mostly up to 12.8 µM
Procedure, shortened: as §1

[17] = tested on: P93_24; experiment: as above; settings: P. falciparum in erythrocytes, SYBR Green DNA, 72 h; series mostly up to 12.8 µM
Procedure, shortened: as §1

[18] = tested on: PC26; experiment: as above; settings: P. falciparum in erythrocytes, SYBR Green DNA, 72 h; series mostly up to 12.8 µM
Procedure, shortened: as §1

[19] = tested on: SC27B; experiment: as above; settings: P. falciparum in erythrocytes, SYBR Green DNA, 72 h; series mostly up to 12.8 µM
Procedure, shortened: as §1

[20] = tested on: TAB165; experiment: as above; settings: P. falciparum in erythrocytes, SYBR Green DNA, 72 h; series mostly up to 12.8 µM
Procedure, shortened: as §1

Measured: Potency

CN(C)CC/C=C1\c2ccccc2CSc2ccccc21
inactive: [1]

C[N+](C)(C)CC(O)CC(=O)O (stereo unspecified)
inactive: all assays above

O=C(Cc1cccs1)NC1C(=O)N2C(C(=O)[O-])=C(C[n+]3ccccc3)CSC12 (stereo unspecified)
not listed: [1]
inactive: all other assays above

CC(C)N1CCN(c2ccc(OC[C@@H]3CO[C@@](Cn4cncn4)(c4ccc(Cl)cc4Cl)O3)cc2)CC1
not listed: [5] | [14] | [17]
inactive: all other assays above

C[C@@H]1CCC[C@H](C)N1NC(=O)c1ccc(Cl)c(S(N)(=O)=O)c1
inactive: all assays above

CN1[C@@H]2CC[C@H]1CC(OC(=O)[C@@H](O)c1ccccc1)C2 (stereo partly specified)
not listed: [1]
inactive: all other assays above
